Bioassay records as filed in PubChem.
A selection: hits, their analogues and other compounds. The true share with any hit is near 3.8%.
NTR1 ag: NTR1 (human) agonism | AID 493036 | actives 0.17% (n = 330,000) | activation, % at 20 µM | NTR1-U2OS beta-arrestin-GFP spot imaging, agonist mode;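 active = activation at or above 40% of the spot to cytoplasm intensity ratio, with at least 20 cells analyzed; inconclusive = wells under 20 cells, flagged as cytotoxic or low count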;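 also: 0% = DMSO without peptide and 100% = 100 nM NTR1 peptide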
Beta cell apopt: blocks beta cell apoptosis; protection from apoptosis, % (test concentration not listed); INS-1E cytokine-induced death, ATP luminescence, 48 h; percent of positive-control rescue, neutral wells zero; AID 435005; actives 0.8% (n = 300,000);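 active = Every replicate reaches about 75%, or at least half do and their mean reaches it too, limit read from the data; inconclusive = At least half of replicates reach the limit but their mean does not; inactive = Under half of replicates reach the limit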;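 also: 0% = cytokine-treated negative control wells and 100% = positive control rescue; higher means more ATP so stronger rescue from cytokine killing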
A1 inh: inhibitors of the anti-apoptotic protein A1, read as caspase activation; MEF A1-2A-BIM cells, Caspase-Glo 3/7 luminescence, 3 h; percent of clofoctol response, vehicle zero; caspase activation, % (no concentration beside the values); actives 0.066% (n = 330,000); AID 2462;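 active = over half of replicate activation scores above 10%, or exactly half above 10 with the replicate mean above 10; inconclusive = replicate mean below 10 yet half the replicates above 10; inactive = over half of replicates below 10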
Mdm2-MdmX inh: human Mdm2/MdmX binding inhibition | actives 3% (n = 330,000) | AID 485346 | inhibition, % at 8 µM | O15151+Q00987 | SaOS-2 split-luciferase Mdm2/MdmX complementation, luminescence;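 active = inhibition of at least 50% at 8 µM in the primary screen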
Target sequence (O15151 whole entry, looked up): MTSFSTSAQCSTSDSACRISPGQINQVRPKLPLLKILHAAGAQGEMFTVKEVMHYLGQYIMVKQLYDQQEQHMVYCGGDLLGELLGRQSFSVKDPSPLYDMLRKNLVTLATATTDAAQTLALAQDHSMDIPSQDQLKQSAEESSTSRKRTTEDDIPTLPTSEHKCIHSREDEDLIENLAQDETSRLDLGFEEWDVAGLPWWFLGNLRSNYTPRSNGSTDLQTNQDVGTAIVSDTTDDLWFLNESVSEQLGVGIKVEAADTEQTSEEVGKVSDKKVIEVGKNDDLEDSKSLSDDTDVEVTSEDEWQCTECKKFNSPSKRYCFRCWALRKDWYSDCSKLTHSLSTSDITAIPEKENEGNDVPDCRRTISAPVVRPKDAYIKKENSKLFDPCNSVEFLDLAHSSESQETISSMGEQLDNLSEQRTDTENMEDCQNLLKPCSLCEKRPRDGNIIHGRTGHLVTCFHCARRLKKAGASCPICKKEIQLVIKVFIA
Target sequence (Q00987 whole entry, looked up): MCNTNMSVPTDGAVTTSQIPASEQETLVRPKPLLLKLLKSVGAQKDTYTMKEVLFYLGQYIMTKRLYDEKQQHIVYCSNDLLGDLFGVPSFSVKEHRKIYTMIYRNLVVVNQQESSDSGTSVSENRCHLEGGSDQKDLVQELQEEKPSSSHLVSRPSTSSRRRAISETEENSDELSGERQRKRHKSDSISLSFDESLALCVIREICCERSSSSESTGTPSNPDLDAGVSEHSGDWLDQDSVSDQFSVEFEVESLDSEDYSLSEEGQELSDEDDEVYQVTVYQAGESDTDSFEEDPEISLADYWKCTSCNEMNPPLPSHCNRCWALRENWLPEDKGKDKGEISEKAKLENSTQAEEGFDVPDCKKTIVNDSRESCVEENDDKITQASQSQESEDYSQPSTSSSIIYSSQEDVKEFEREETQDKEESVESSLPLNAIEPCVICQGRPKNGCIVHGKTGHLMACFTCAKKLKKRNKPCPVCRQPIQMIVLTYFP
Jurkat NFkB inh: inhibitors of the PMA/ionomycin-induced NF-kB reporter in Jurkat cells | PMA/ionomycin-induced NF-kB luciferase reporter, luminescence | inhibition, % at 4 µM | actives 0.53% (n = 330,000) | AID 435003; in the data active = inhibition above about 50%
697 NFkB inh: lowers PMA/ionomycin-induced NF-kB signal in 697 B cells; 697 B-cell NF-kB luciferase reporter, 16 h; inhibition, % at 4 µM; actives 0.33% (n = 330,000); in the data active = inhibition above about 35%
The depositor's hits bear a star.

How did CC(Oc1cccc(Cl)c1)C(=O)Nc1ccncc1 (stereo not given) do in these assays?
NTR1 ag: -1; Beta cell apopt: 1; A1 inh: 1; Mdm2-MdmX inh: 1; Jurkat NFkB inh: 8; 697 NFkB inh: 14

What do the screens show for `CNC(=S)N(C1=NCC(c2ccc([N+](=O)[O-])cc2)S1)c1ccccc1` (stereo not given)?
NTR1 ag: 2; Beta cell apopt: -2; A1 inh: 0; Mdm2-MdmX inh: -13; Jurkat NFkB inh: -33; 697 NFkB inh: -23

Results for CN1/C(=C\C(=O)c2cncc(Br)c2)C(C)(C)c2ccccc21 ?
NTR1 ag: 4; Beta cell apopt: 101*; A1 inh: 0; Mdm2-MdmX inh: 28; Jurkat NFkB inh: 10; 697 NFkB inh: -46

Results for O=C(CSc1nnc(NC(=O)c2ccccc2Cl)s1)Nc1ccc2c(c1)oc1ccccc12 ?
NTR1 ag: 51*; Beta cell apopt: -6; A1 inh: 0; Mdm2-MdmX inh: -25; Jurkat NFkB inh: -64; 697 NFkB inh: -80

What do the screens show for `CC(=O)/C=C1\N(C)c2ccc(C)cc2C1(C)C`?
NTR1 ag: 3; Beta cell apopt: 99*; A1 inh: 0; Mdm2-MdmX inh: 39; Jurkat NFkB inh: 15; 697 NFkB inh: 4

What do the screens show for `COc1ccc(C(CNC(=O)c2oc3ccc(OC)cc3c2C)N2CCCC2)cc1` (stereo not given)?
NTR1 ag: 5; Beta cell apopt: -7; A1 inh: 1; Mdm2-MdmX inh: -15; Jurkat NFkB inh: 9; 697 NFkB inh: -24

How did Cc1cccc(C(=O)O/N=C/c2c(N3CCOCC3)n(C)c3ccccc23)c1 do in these assays?
NTR1 ag: -2; Beta cell apopt: 97*; A1 inh: 0; Mdm2-MdmX inh: 31; Jurkat NFkB inh: 17; 697 NFkB inh: -16

Results for O=C1Cc2cc(S(=O)(=O)N3CCNCC3)ccc2N1 ?
NTR1 ag: 1; Beta cell apopt: -3; A1 inh: 0; Mdm2-MdmX inh: 17; Jurkat NFkB inh: 3; 697 NFkB inh: -6

Results for Cc1cccc(N2C(=O)/C(=C/c3cccnc3)SC2=S)c1 ?
NTR1 ag: 11; Beta cell apopt: -6; A1 inh: 0; Mdm2-MdmX inh: 10; Jurkat NFkB inh: -9; 697 NFkB inh: -30

How did Cc1cc(N2CCN(S(=O)(=O)c3ccc(Cl)cc3)CC2)c2ccccc2n1 do in these assays?
NTR1 ag: 21; Beta cell apopt: 81*; A1 inh: -1; Mdm2-MdmX inh: 36; Jurkat NFkB inh: 16; 697 NFkB inh: -80

How did Nc1c(C(=O)O)sc2nc(-c3ccccc3)c3c(c12)CCCC3 do in these assays?
NTR1 ag: 1; Beta cell apopt: -4; A1 inh: 0; Mdm2-MdmX inh: -6; Jurkat NFkB inh: 1; 697 NFkB inh: -17

What do the screens show for `FC(F)Sc1ccc(-n2cc(-c3ccc(Cl)cc3)[n+]3c2CCC3)cc1`?
NTR1 ag: 1; Beta cell apopt: 12; A1 inh: 0; Mdm2-MdmX inh: 40; Jurkat NFkB inh: 5; 697 NFkB inh: -26

How did CCOC(=O)C1CCN(C(=O)c2ccccc2NC(=O)c2ccc(Br)cc2)CC1 do in these assays?
NTR1 ag: -2; Beta cell apopt: 2; A1 inh: 0; Mdm2-MdmX inh: 19; Jurkat NFkB inh: -5; 697 NFkB inh: 16

How did CCOc1ccc(N=C(C)C2=C(O)c3ccccc3C2=O)cc1 do in these assays?
NTR1 ag: 1; Beta cell apopt: -4; A1 inh: -4; Mdm2-MdmX inh: -142; Jurkat NFkB inh: -103; 697 NFkB inh: -158

What do the screens show for `O=C(NCCc1nnc2ccc(SCC(=O)N3CCCC3)nn12)c1ccccc1`?
NTR1 ag: 0; Beta cell apopt: -4; A1 inh: 1; Mdm2-MdmX inh: 15; Jurkat NFkB inh: -4; 697 NFkB inh: -9

What do the screens show for `O=C(NC(=S)N1CCOCC1)c1cn(-c2ccccc2)nc1-c1ccc(F)cc1`?
NTR1 ag: 2; Mdm2-MdmX inh: 13; Jurkat NFkB inh: -12; 697 NFkB inh: -3

What do the screens show for `CCCc1cc(-c2[nH]ncc2-c2ccc3c(c2)OCCCO3)c(O)cc1O`?
NTR1 ag: 44*; Beta cell apopt: -21; A1 inh: -1; Mdm2-MdmX inh: 21; Jurkat NFkB inh: -1; 697 NFkB inh: 9

Results for CC[C@H](C)Cc1cn([C@@H](CCCCNC(=O)OC(C)(C)C)C(=O)NCCCCCCCCCCC(=O)N2CCN(C(=O)OC(C)(C)C)CC2)nn1 ?
NTR1 ag: -2; Beta cell apopt: 82*; A1 inh: 0; Mdm2-MdmX inh: 10; Jurkat NFkB inh: 15; 697 NFkB inh: -69

Results for Cc1ccc(-c2cn(-c3ccc(OC(F)F)cc3)c3[n+]2CCCCC3)cc1 ?
NTR1 ag: 2; Beta cell apopt: 100*; A1 inh: 0; Mdm2-MdmX inh: 21; Jurkat NFkB inh: 18; 697 NFkB inh: -43

How did CC1(C)C(C=C(Cl)Cl)C1C(=O)Nc1ccc([N+](=O)[O-])cc1 (stereo not given) do in these assays?
Beta cell apopt: 96*; A1 inh: -1

What do the screens show for `O=[N+]([O-])c1ccc(-n2cnc3ccccc32)c([N+](=O)[O-])c1`?
NTR1 ag: 2; Beta cell apopt: 118*; A1 inh: 0; Mdm2-MdmX inh: 25; Jurkat NFkB inh: -10; 697 NFkB inh: 23

What do the screens show for `Cc1oc2c(c1C(=O)N1CCC(C)CC1)C(=O)c1ccccc1C2=O`?
NTR1 ag: 0; Beta cell apopt: 110*; A1 inh: 0; Mdm2-MdmX inh: 39; Jurkat NFkB inh: 39; 697 NFkB inh: 15

Results for CCOc1ccc(S(=O)(=O)N(C(=O)c2ccco2)c2cc3sc(=O)oc3c3ccccc23)cc1 ?
NTR1 ag: 4; Beta cell apopt: 99*; A1 inh: 0; Mdm2-MdmX inh: 44; Jurkat NFkB inh: -9; 697 NFkB inh: -61

What do the screens show for `COc1cc(OC)cc(C(=O)NNC(=O)CCc2nc3ccccc3c(=O)[nH]2)c1`?
NTR1 ag: 0; Beta cell apopt: -1; A1 inh: 0; Mdm2-MdmX inh: 17; Jurkat NFkB inh: -10; 697 NFkB inh: 19

How did O=[N+]([O-])c1ccccc1S(=O)(=O)Nc1cccnc1 do in these assays?
NTR1 ag: -1; Beta cell apopt: -15; A1 inh: 2; Mdm2-MdmX inh: 16; Jurkat NFkB inh: -11; 697 NFkB inh: 12

What do the screens show for `NC1=C(Br)C(=O)c2ccccc2C1=O`?
NTR1 ag: 0; Beta cell apopt: 102*; A1 inh: -2; Mdm2-MdmX inh: 43; Jurkat NFkB inh: 2; 697 NFkB inh: 4

What do the screens show for `O=[N+]([O-])c1cnccc1NC1CCCCC1`?
NTR1 ag: 2; Beta cell apopt: 0; A1 inh: 0; Mdm2-MdmX inh: 3; Jurkat NFkB inh: -10; 697 NFkB inh: -4

How did CCCn1c(=O)c(C(=O)NNC(=O)c2ccccc2Cl)c(O)c2ccccc21 do in these assays?
NTR1 ag: 11; Beta cell apopt: -1; A1 inh: 0; Mdm2-MdmX inh: 10; Jurkat NFkB inh: -1; 697 NFkB inh: 16
